# Assay results taken from the supplement of paper PMC8728848.
# The full list was thinned out, with the strongest signals kept by preference.
# How the values were obtained:
# Assay in all cases: glycan array binding signal (z-score within array); higher = stronger binding
# Conditions in all cases: glycan notation: IUPAC condensed, linker removed; mutation: R343I
# Fuc(a1-2)Gal(b1-4)Glc6S = target: Fuc(a1-2)Gal(b1-4)Glc6S
# Outline: (§1)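 Glycan array data were curated from 3228 arrays in the Consortium for Functional Glycomics database and kept only where the protein sequence was available. Glycan names were converted to IUPAC-condensed notation, and columns mapping to the same glycan were averaged. The binding signal is a within-array Z-score, averaged across arrays of the same protein sequence at different concentrations or buffers and across linkers. Negative Z-scores can be read as non-binding.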
# Fuc(a1-2)[Gal(a1-3)]Gal = target: Fuc(a1-2)[Gal(a1-3)]Gal
# Outline: as §1
# [1] = target: Fuc(a1-2)[Gal(a1-3)]Gal(b1-3)GlcNAc
# Outline: as §1
# [2] = target: Fuc(a1-2)[GalNAc(a1-4)]Gal(b1-4)GlcNAc
# Outline: as §1
# Fuc(a1-3)GlcNAc = target: Fuc(a1-3)GlcNAc
# Outline: as §1
# [3] = target: Fuc(a1-3)[Gal(b1-4)]GlcNAc(b1-2)Man(a1-3)[Fuc(a1-3)[Gal(b1-4)]GlcNAc(b1-2)Man(a1-6)]Man(b1-4)GlcNAc(b1-4)GlcNAc
# Outline: as §1
# [4] = target: Fuc(a1-3)[Gal(b1-4)]GlcNAc(b1-2)Man(a1-6)[Gal(b1-4)GlcNAc(b1-2)Man(a1-3)]Man(b1-4)GlcNAc(b1-4)GlcNAc
# Outline: as §1
# Gal(a1-2)Gal = target: Gal(a1-2)Gal
# Outline: as §1
# Gal(a1-3)GalNAc = target: Gal(a1-3)GalNAc
# Outline: as §1
# Gal(a1-4)GlcNAc = target: Gal(a1-4)GlcNAc
# Outline: as §1
# [5] = target: Gal(b1-3)[GlcNAc(b1-6)]GalNAc
# Outline: as §1
# [6] = target: Gal(b1-3)[Neu5Ac(b2-6)]GalNAc
# Outline: as §1
# [7] = target: Gal(b1-4)GalNAc(a1-3)[Fuc(a1-2)]Gal(b1-4)GlcNAc
# Outline: as §1
# [8] = target: Gal(b1-4)GlcNAc(b1-6)GalNAc
# Outline: as §1
# [9] = target: GlcNAc(b1-2)Man(a1-3)[GlcNAc(b1-2)Man(a1-6)]Man(b1-4)GlcNAc(b1-4)GlcNAc
# Outline: as §1
# GlcNAc(b1-3)Man = target: GlcNAc(b1-3)Man
# Outline: as §1
# [10] = target: GlcNAc(b1-4)[GlcNAc(b1-6)]GalNAc
# Outline: as §1
# [11] = target: Man(a1-2)Man(a1-2)Man(a1-3)Man
# Outline: as §1
# [12] = target: Man(a1-2)Man(a1-3)[Man(a1-2)Man(a1-6)]Man(a1-6)[Man(a1-2)Man(a1-2)Man(a1-3)]Man
# Outline: as §1
# [13] = target: Man(a1-2)Man(a1-3)[Man(a1-6)]Man(a1-6)[Man(a1-2)Man(a1-3)]Man(b1-4)GlcNAc(b1-4)GlcNAc
# Outline: as §1
# [14] = target: Man(a1-2)Man(a1-6)[Man(a1-3)]Man(a1-6)[Man(a1-2)Man(a1-2)Man(a1-3)]Man
# Outline: as §1
# Man(a1-3)[Man(a1-6)]Man = target: Man(a1-3)[Man(a1-6)]Man
# Outline: as §1
# Man(a1-6)Man = target: Man(a1-6)Man
# Outline: as §1
# [15] = target: Neu5Ac(a2-3)Gal(b1-3)GlcNAc(b1-3)Gal(b1-3)GlcNAc
# Outline: as §1
# [16] = target: Neu5Ac(a2-3)Gal(b1-3)GlcNAc6S
# Outline: as §1
# [17] = target: Neu5Ac(a2-3)Gal(b1-4)GlcNAc(b1-3)Gal(b1-4)GlcNAc
# Outline: as §1
# [18] = target: Neu5Ac(a2-3)Gal(b1-4)GlcNAc(b1-6)[Neu5Ac(a2-3)Gal(b1-3)]GalNAc
# Outline: as §1
# Neu5Ac(a2-6)GalNAc = target: Neu5Ac(a2-6)GalNAc
# Outline: as §1
# [19] = target: Neu5Ac(a2-8)Neu5Ac(a2-3)Gal(b1-4)Glc
# Outline: as §1
binder,measurement,setting,value
Surfactant Protein D (Human); Neck + Carbohydrate Recognition Domain (NCRD) (Homo sapiens) (protein) MLLFLLSALVLLTQPLGYLEAEMKTYSHRTMPSACTLVMCSSVESGLPGRDRDGREGPRGEKGDPGLPGAAGQAGMPGQAGPVGPKGDNGSVGEPGPKGDTGPSGPPGPPGVPGPAGREGALGKQGNIGPQGKPGPKGEAGPKGEVGAPGMQGSAGARGLAGPKGERGVPGERGVPGNTGAAGSAGAMGPQGSPGARGPPGLKGDKGIPGDKGAKGESGLPDVASLRQQVEALQGQVQHLQAAFSQYKKVELFPNGQSVGEKIFKTAQFVKPFTEAQLLCTQAGGQLASPRSAAENAALQQLVVAKNEAAFLSMTDSKTEGKFTYPTGESLVYSNWAPGEPNDDGGSEDCVEIFTNGKWNDIACGEKRLVVCEF,glycan array binding signal (z-score),Fuc(a1-2)Gal(b1-4)Glc6S,-0.274
same,glycan array binding signal (z-score),Fuc(a1-2)[Gal(a1-3)]Gal,-0.265
same,glycan array binding signal (z-score),[1],-0.272
same,glycan array binding signal (z-score),[2],-0.266
same,glycan array binding signal (z-score),Fuc(a1-3)GlcNAc,5.51
same,glycan array binding signal (z-score),[3],-0.264
same,glycan array binding signal (z-score),[4],-0.272
same,glycan array binding signal (z-score),Gal(a1-2)Gal,-0.275
same,glycan array binding signal (z-score),Gal(a1-3)GalNAc,-0.268
same,glycan array binding signal (z-score),Gal(a1-4)GlcNAc,-0.27
same,glycan array binding signal (z-score),[5],-0.274
same,glycan array binding signal (z-score),[6],-0.276
same,glycan array binding signal (z-score),[7],-0.263
same,glycan array binding signal (z-score),[8],-0.275
same,glycan array binding signal (z-score),[9],5.45
same,glycan array binding signal (z-score),GlcNAc(b1-3)Man,-0.076
same,glycan array binding signal (z-score),[10],-0.05
same,glycan array binding signal (z-score),[11],4.64
same,glycan array binding signal (z-score),[12],4.37
same,glycan array binding signal (z-score),[13],4.08
same,glycan array binding signal (z-score),[14],4.33
same,glycan array binding signal (z-score),Man(a1-3)[Man(a1-6)]Man,0.263
same,glycan array binding signal (z-score),Man(a1-6)Man,-0.261
same,glycan array binding signal (z-score),[15],-0.268
same,glycan array binding signal (z-score),[16],-0.275
same,glycan array binding signal (z-score),[17],-0.278
same,glycan array binding signal (z-score),[18],-0.275
same,glycan array binding signal (z-score),Neu5Ac(a2-6)GalNAc,-0.269
same,glycan array binding signal (z-score),[19],-0.267
